Assay outcomes as filed in PubChem BioAssay.
Abeta rescue: qHTS for compounds that reverse cellular toxicity of Amyloid beta (A-beta) peptide in yeast: Primary Screen; yeast expressing A-beta42, growth rescue, OD600, 48 h; response scale: 0% DMSO, 100% iron-clioquinol control; Potency, µM (doses to about 46.1 µM), actives largely listed as activators; hit rate 0.063% among 410,000; AID 1347071, 2019; further: nearly all actives have a fitted effect of over 55% in size
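Yeast growth medium received pinned compounds, then yeast cells expressing toxic A-beta were added; plates incubated at 30 C for 48 hr. Growth read as absorbance at 600 nm, normalized to DMSO and equimolar FeCl3 plus clioquinol controls.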
GRP78 ERSR act: qHTS for Inducers of the Endoplasmic Reticulum Stress Response (ERSR) in Human Glioma: qHTS; U87-MG GRP78 promoter luciferase reporter, 16 h; Potency, µM, most hits filed as activators; hit rate 0.02% among 420,000; further: series mostly up to about 76 µM; nearly all actives have a fitted effect of over 35% in size
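Stably transfected U87-MG glioma cells carrying a GRP78-based luciferase sensor; 16 h compound incubation. Luminescence end-point read 10 min after Bright-Glo addition at room temperature.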
MBNL1-CUG inh: qHTS Assay for Inhibitors of MBNL1-poly(CUG) RNA binding. TR-FRET MBNL1-His/biotin-(CUG)12 binding, 665/545 ratio. Potency, µM (doses to about 57.5 µM), most hits filed as inhibitors. hit rate 0.036% among 280,000. AID 2675, 2010; active means well fitted inhibition curve with a large enough effect in the signal ratio, with a control signal flat, not every such curve was filed as active; inconclusive means small, poorly fitted or top-dose-only effect, or effect the other way, or a change in a side signal; inactive means no such curve, though single readings can be large or run the other way; the % refers to the signal ratio
Target sequence (Q9NR56 whole entry, looked up): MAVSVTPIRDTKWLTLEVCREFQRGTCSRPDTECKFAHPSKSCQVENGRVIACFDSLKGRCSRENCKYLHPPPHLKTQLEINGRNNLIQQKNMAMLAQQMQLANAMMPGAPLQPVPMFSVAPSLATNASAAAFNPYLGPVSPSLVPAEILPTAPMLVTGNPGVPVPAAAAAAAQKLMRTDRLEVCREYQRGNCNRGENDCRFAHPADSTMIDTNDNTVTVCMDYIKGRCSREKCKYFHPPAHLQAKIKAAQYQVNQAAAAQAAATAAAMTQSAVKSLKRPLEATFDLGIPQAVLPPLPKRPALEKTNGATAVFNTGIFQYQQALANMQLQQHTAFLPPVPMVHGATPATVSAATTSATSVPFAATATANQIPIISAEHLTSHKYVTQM
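MBNL1-His + Biotin-(CUG)12, cpd titration 92 nM–58 uM; Tb anti-His Ab 0.055 ng/ul, SA-XL665 5 nM (final); 60 min RT; ratiometric 665/545 nm, Ex 340 nm; normalized to buffer and full-complex controls.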
FUS suppressor: qHTS for Suppressors of FUS Proteinopathy: Primary screen using FUS-linked yeast assay | hit rate 0.24% among 390,000 | Potency, µM (titrated, usually from 76.6 µM), actives largely listed as activators | S. cerevisiae FUS-expressing, growth rescue, OD600, 24 h; further: nearly all actives have a fitted effect of over 55% in size
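Restored growth of FUS-toxic S. cerevisiae, read as 600 nm absorbance after 24 h at 30C in galactose medium (starting OD 0.005). Controls CP55940 and DMSO.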
aSyn yeast inh: qHTS of alpha-syn Inhibitors | Yeast expressing alpha-synuclein, growth rescue, BacTiter-Glo, 24 h | Potency, µM (titrated, usually from 46.1 µM), actives largely listed as activators | hit rate 0.14% among 370,000 | AID 652106, 2013; further: nearly all actives have a fitted effect of over 65% in size
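Screening used galactose-induced yeast with toxic alpha-synuclein levels, exposed to compound for 24 hr at 30 deg C. Cell growth, read with BacTiter-Glo luminescence, gave the measured signal.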
TDP43 rescue: qHTS of TDP-43 Inhibitors; Potency, µM (top dose mostly 46.1 µM), actives largely listed as activators; TDP-43 expressing yeast growth rescue, BacTiter-Glo, 24 h; hit rate 1.8% among 410,000; AID 652104, 2013; further: nearly all actives have a fitted effect of over 50% in size
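Yeast expressing TDP-43 (pregrown in raffinose, seeded at OD600=0.02 in galactose medium) exposed to compounds 24 hr at 30 deg C. Growth read by BacTiter-Glo luminescence; rescue of toxicity appears as increased signal.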
Numbers stand for hits; . = inactive; ? = inconclusive; / = no result shown; ! = a repeat was not active; [ ] = remark or other dose. Shown are actives, neighbours in structure and some others; about 2% of the full set was active somewhere. Unless noted, the call rests on the fitted dose curve; in most records, active means well fitted curve in the direction sought with a large enough effect; inconclusive means small, poorly fitted or top-dose-only effect, or another doubt; inactive means no such curve, though single readings can be large; an effect the other way counts as inactive or inconclusive.

SMILES	Abeta rescue	GRP78 ERSR act	MBNL1-CUG inh	FUS suppressor	aSyn yeast inh	TDP43 rescue
O=S(=O)(Nc1c(S(=O)(=O)c2ccccc2)c2nc3ccccc3nc2n1C1CCCCC1)c1ccccc1	.	.	/	/	.	.
CCc1cccc(CC)c1NC(=S)Nc1ccccc1	14.1µM	.	.	.	.	.[0.397 µM]
Cc1ccc(-n2[nH]c(C)c(/C=N/c3ccccn3)c2=O)cc1	.	.	?	.	.	.
Cc1nc(/C(N)=N/OC(=O)c2ccccc2Cl)c(C(F)(F)F)o1	.	.	/	.	.	.
COc1ccc2cc3cc(C(=O)NCCN4CCc5ccccc5C4)oc3nc2c1	.	.	?	.	25µM	11µM
COc1ccc(-c2csc3ncnc(N4CCN(c5cccc(OC)c5)CC4)c23)cc1	.	.	.	/	.	11µM
COc1ccc(Cl)cc1NC(=O)CC(C)c1ccccc1 (configuration not stated)	?	.	?	?	.	13µM
CC(=O)Nc1ccc(NS(=O)(=O)c2cccc3ccccc23)cc1	.	.	.	.	.	.
CCOC(=O)c1sc(N)c(C(=O)Nc2ccccc2)c1C	.	.	.	.	.	13µM
CCOC(=O)C1=CCN(S(=O)(=O)c2ccc(F)cc2)C1c1ccc(F)cc1 (configuration not stated)	.	/	/	.	.	.
O=C(CSc1nnc(-c2ccncc2)o1)c1cccc([N+](=O)[O-])c1	.	.	?	.	.	?
COC(=O)C1=C(C(=O)OC)[C@]2([C@H]3CC=CCN[C@@H](Cc4ccccc4)C(=O)N3Cc3ccccc3)C=C[C@H]1O2	.	.	/	22µM	.	.
CCC(C)Sc1cc(-c2nc3ccc(C)cn3c2NCc2ccccc2)ccc1OC (configuration not stated)	.	.	/	32µM!	.	.
COc1cc(-c2coc3c(C(=O)NCc4ccc(OC)c(OC)c4)cccc23)ccc1O	.	.	/	.	?	14µM
O=C(O)Cc1cc2c(s1)CCCCC2	.	.	.	.	.	13µM
CC(=O)c1ccc(C(=O)NCC2Cc3cccc(-c4ncccn4)c3O2)cc1 (configuration not stated)	/	.	/	/	/	/
CCCCCCC(O)C/C=C\CCCCCCCC(=O)O (configuration not stated)	/	.	/	/	/	/
O=C(Cn1cccn1)N1CCOc2c(cc(-c3ncc(C(F)(F)F)cc3Cl)cc2OCC2CCCO2)C1 (configuration not stated)	/	.	/	/	/	/
CCOC(=O)c1sc(NCCNc2nc(C)c(C(=O)OCC)s2)nc1C	.	.	.	.	.	.
COc1cc(SC)ccc1C(=O)NCCOc1c(C)cc(C)cc1C	.	.	.	.	.	?
COc1ccc(C(O)c2nc(-c3ccc(F)c(Cl)c3)cs2)cc1 (configuration not stated)	?	.	/	.	13µM	11µM
Cc1cc2nc(N3CCCN(Cc4cccn4-c4ncccn4)CC3)nc(C)c2cc1C	/	.	/	/	/	/
COc1cccc(-c2ccc(O)c(CNCc3cccc4ccccc34)c2)n1	/	.	/	/	/	/
CCN(C(=O)COC(=O)c1c2c(nc3ccccc13)/C(=C/c1ccccc1)CC(C)C2)C1CCS(=O)(=O)C1 (configuration not stated)	.	.	?	/	.	14µM
C=CCOc1ccc2nc(NC(=O)OC)[nH]c2c1	.	.	.	.	.	.
SMILES	Abeta rescue	GRP78 ERSR act	MBNL1-CUG inh	FUS suppressor	aSyn yeast inh	TDP43 rescue
Nc1ccc2c(c1)C(=NO)c1cc([N+](=O)[O-])ccc1-2	.	.	/	/	6.3µM	11µM
O=C(Nc1ccccc1N1CCN(C(=O)c2ccccc2)CC1)c1cc(Br)ccc1Cl	.	.	.	25µM	.	?
COc1ccc(-c2ccc(C(=O)NCc3ccc(N(C)C)cc3)c3occc23)c(C)c1	.	.	/	.	.	18µM
CC(C)(C)c1ccc(OCCNCc2ccccc2)cc1	.	.	.	.	.	.
Cc1c(C(=O)N2CCN(S(=O)(=O)c3ccccc3F)CC2)oc2c(Cl)cccc12	.	.	/	?	.	14µM
S=c1[nH]nc2ccc3ccccc3n12	.	.	/	.	.	13µM
O=C(OCc1cn(Cc2ccc(C(F)(F)F)cc2)nn1)N1CCCC1	/	/	/	.	/	/
CC(=O)c1ccc(N/N=C(/C(N)=O)C2=NC(C)(C)Cc3ccccc32)cc1	.	.	.	.	.	.
Cn1c(-c2ccccc2)c(C(=O)CCl)c2ccccc21	.	.	.	.	.	17.8µM
CCC[n+]1c(/C=C/c2c(OC)cc(OC)cc2OC)ccc2ccccc21	/	.	/	/	.	/
O=C(NCC1Cc2cccc(-c3cnccn3)c2O1)C1COc2ccccc2O1 (configuration not stated)	/	.	/	/	/	/
COC(=O)c1ccc(-c2cccc3c2OC(CNC(=O)c2ccc4c(c2)OCCO4)C3)nc1 (configuration not stated)	/	.	/	/	/	/
O=C([C@@H]1C[C@@H](Sc2nc3ccccc3[nH]2)CN1CC1CCCCC1)N1CCOCC1	/	.	/	/	/	/
COc1cc(SC)ccc1C(=O)NCCOc1ccc(Cl)cc1	.	.	?	/	.	18µM
O=C(c1cc(C2CC2)nn1-c1ccccc1)N1CCN(c2ccccc2O)CC1	.	.	/	?	.	17.8µM
Cc1cccc(N2C(=O)C(Oc3ccc(Cl)cc3Cl)C2C=O)c1C (configuration not stated)	.	.	/	/	.	15.8µM
CC1CCN(S(=O)(=O)c2ccc(C(=O)Nc3nnc(C4CC4)o3)cc2)CC1	13µM	.	.	?	18µM	?
Cc1ncc2c(c1CNS(=O)(=O)N(C)C)CCN(C(=O)c1ccc(-c3ccc(F)cc3)cc1)C2	/	.	/	/	/	/
Cc1nc(-n2[nH]c3c(c2=O)CCCC3)[nH]c(=O)c1Cc1ccccc1	?	?	.	?	?	10µM
O=C(c1ccc2c(c1)OCO2)N1CCCC1	.	.	.	10µM	.	.
Oc1ccc(Br)cc1-c1ccn[nH]1	.	.	.	/	.	13µM
COC1=C(Nc2ccccc2)C(=O)c2ccccc2C1=O	.	.	?	.	.	12.6µM
COc1ccc(N2C(=O)CSC23C(=O)N2c4c(cccc43)C(C)=CC2(C)C)cc1 (configuration not stated)	.	.	.	.	15.8µM	.
c1ccc(OCCOc2ccccc2-c2nnco2)cc1	.	.	.	.	.	.
COc1cc2c(c(OC)c1OC)-c1c(cc3c(c1OC)OCO3)C[C@@H](C)[C@](C)(O)C2	/	.	/	/	/	/
